The values that follow come from PubChem BioAssay (NCI).

What all share (experiment): NCI-60 one-dose screen, 48 h (100 = growth as untreated, 0 = no growth, -100 = all killed)
The test system of one experiment is NCI-H23 lung. The conditions noted are these: 10 µM unless noted.
Another experiment deals with NCI-H226 lung. Particulars: 10 µM unless noted.
Another experiment concerns NCI-H322M lung. The conditions noted are these: 10 µM unless noted.
The next experiment deals with HOP-62 NSCLC. The conditions noted are these: 10 µM unless noted.
Another experiment relates to NCI-H460 lung. The conditions noted are these: 10 µM unless noted.
The subject of a further experiment is HOP-92 NSCLC. Particulars: 10 µM unless noted.
For a further experiment, the system named is NCI-H522 lung. The conditions noted are these: 10 µM unless noted.
The subject of another experiment is A549/ATCC NSCLC. Particulars: 10 µM unless noted.
Another experiment deals with 786-0 renal. Particulars: 10 µM unless noted.
Another experiment has as its system COLO 205 colon. Particulars: 10 µM unless noted.
In the next experiment the test system is DU-145 prostate. Particulars: 10 µM unless noted.
Another experiment concerns K-562 leukemia. Particulars: 10 µM unless noted.
For another experiment, the system named is MALME-3M melanoma. Particulars: 10 µM unless noted.
The next experiment has as its system MDA-MB-231 breast. Particulars: 10 µM unless noted.
For the next experiment, the system named is RXF 393 renal. Particulars: 10 µM unless noted.
A further experiment relates to SF-268 CNS. The conditions noted are these: 10 µM unless noted.
The next experiment has as its system SF-295 CNS. Particulars: 10 µM unless noted.
The next experiment has as its system SF-539 CNS. The conditions noted are these: 10 µM unless noted.
Another experiment relates to UACC-257 melanoma. Particulars: 10 µM.
For the next experiment, the system named is M14 melanoma. Particulars: 10 µM unless noted.

Compounds without any hit were thinned out: in the full panel of roughly 83,000, 20% have a hit.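 Assay: single dose, 48 h. Readout: percent growth (0 = no net growth; negative = cell death). Active: <10.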 Values without a mark were called inactive. Calls of active or inactive are those of the source.

As to `O=C(Nc1cc(Cl)cc(Cl)c1)Nc1nc2ccc([N+](=O)[O-])cc2s1`, the growth with NCI-H23 lung is -37.7% (active); with NCI-H226 lung it was -9.83% (active); with NCI-H322M lung, 9.2% (active); in the experiment with HOP-62 NSCLC it was -4.21% (active); with NCI-H460 lung, 1.08% (active); in the experiment with HOP-92 NSCLC, -6.65% (active). The growth with NCI-H522 lung was 1.99% (active); in the experiment on A549/ATCC NSCLC it was 9.1% (active); in the experiment on 786-0 renal, 11%; in the experiment on COLO 205 colon, -49.2% (active); in the experiment on DU-145 prostate it was 16.9%; in the experiment on K-562 leukemia, 3.25% (active). Also, the growth was -8.59% (active) in the experiment on MALME-3M melanoma; -0.651% (active) with MDA-MB-231 breast; -25% (active) in the experiment on RXF 393 renal; 15.4% in the experiment on SF-268 CNS; -57.2% (active) in the experiment with SF-295 CNS; 3.86% (active) in the experiment on SF-539 CNS. The values for the growth in the experiment on UACC-257 melanoma and with M14 melanoma were -14.5% (active) and -9.81% (active), respectively.
`O=C(CCCCCCN1CC(=O)N2[C@@H](c3ccc(Cl)c(F)c3)c3[nH]c4ccccc4c3C[C@H]2C1=O)NO`: the growth in the experiment on NCI-H23 lung is 95.3%; in the experiment on NCI-H226 lung, 101%; in the experiment with NCI-H322M lung, 86.1%; with HOP-62 NSCLC it was 78.8%; in the experiment with NCI-H460 lung it was 79.5%; with HOP-92 NSCLC it was 92.2%. Moreover, the growth in the experiment on NCI-H522 lung is 71.7%; with A549/ATCC NSCLC, 104%; in the experiment on 786-0 renal, 93.9%; with COLO 205 colon it was 97.4%; in the experiment with DU-145 prostate, 87.8%; with K-562 leukemia, 53.7%. Further, the growth in the experiment with MALME-3M melanoma is 59.8%; in the experiment on MDA-MB-231 breast, 75.9%; with RXF 393 renal, 100%; with SF-268 CNS, 106%; in the experiment on SF-295 CNS it was 78.7%; in the experiment with SF-539 CNS, 83.8%. Further, the growth is 82% in the experiment on UACC-257 melanoma and 82.4% with M14 melanoma.
In the case of `Cn1cc(-c2nn3cc(-c4ccncc4)nc3s2)c2cc(Cl)ccc21`, the growth with NCI-H23 lung was 44.5%; in the experiment on NCI-H226 lung, 86.1%; in the experiment with NCI-H322M lung, 78.3%; in the experiment on HOP-62 NSCLC, 67.4%; with NCI-H460 lung, 51.5%; in the experiment with HOP-92 NSCLC it was 0.128% (active). Moreover, the growth in the experiment with NCI-H522 lung was 46%; in the experiment on A549/ATCC NSCLC, 64%; with 786-0 renal, 89.1%; with COLO 205 colon, 31.9%; in the experiment on DU-145 prostate, 74.3%; in the experiment on K-562 leukemia it was -1.66% (active). In addition, the growth with MALME-3M melanoma was 48.2%; in the experiment on MDA-MB-231 breast, 73.5%; in the experiment with RXF 393 renal, 75.9%; with SF-268 CNS it was 67.9%; in the experiment with SF-295 CNS it was 35.1%; in the experiment with SF-539 CNS, 82.1%. The growth with UACC-257 melanoma was 89.1%; with M14 melanoma it was 52.5%.
As for `CCOC(=O)c1ccc(N/C=C/C(=O)c2ccccc2)cc1`, the growth with NCI-H23 lung is 103%; with NCI-H226 lung, 105%; in the experiment on NCI-H322M lung, 97%; in the experiment with HOP-62 NSCLC, 111%; in the experiment with NCI-H460 lung it was 104%; in the experiment with HOP-92 NSCLC, 124%. For the same molecule, the growth in the experiment with NCI-H522 lung is 94.8%; in the experiment with A549/ATCC NSCLC, 101%; in the experiment on 786-0 renal it was 94%; in the experiment on COLO 205 colon, 101%; in the experiment on DU-145 prostate, 101%; in the experiment on K-562 leukemia, 98.8%. Also, the growth in the experiment with MALME-3M melanoma was 107%; in the experiment on MDA-MB-231 breast it was 105%; in the experiment on RXF 393 renal it was 99%; in the experiment with SF-268 CNS, 102%; in the experiment with SF-295 CNS, 93.4%; in the experiment with SF-539 CNS, 101%. The results for the growth in the experiment on UACC-257 melanoma and in the experiment with M14 melanoma were 108% and 97%, respectively.
Turning to `c1ccc(-c2n(Cc3ccc4ccccc4c3)c3c4ccccc4c4ccccc4c3[n+]2Cc2ccc3ccccc3c2)cc1`, the growth with NCI-H23 lung was -79.9% (active); in the experiment with NCI-H226 lung, -74% (active); with NCI-H322M lung, -80.1% (active); with HOP-62 NSCLC, -69.2% (active); in the experiment with NCI-H460 lung, -62.9% (active); in the experiment with HOP-92 NSCLC, -77% (active). For the same molecule, the growth with NCI-H522 lung is -74.9% (active); with A549/ATCC NSCLC, -69.2% (active); with 786-0 renal, -67% (active); in the experiment with COLO 205 colon, -59.5% (active); in the experiment with DU-145 prostate, -94.4% (active); with K-562 leukemia, -45% (active). In addition, the growth in the experiment on MALME-3M melanoma was -81.4% (active); with MDA-MB-231 breast it was -79% (active); in the experiment on RXF 393 renal, -83.2% (active); in the experiment on SF-268 CNS, -63.6% (active); with SF-295 CNS it was -87.1% (active); in the experiment with SF-539 CNS, -81.8% (active). Further, the growth is -38.2% (active) in the experiment on UACC-257 melanoma and -64.6% (active) in the experiment with M14 melanoma.
For the molecule `COC[C@]12CC[C@@H](C)[C@H](C)[C@H]1C1=CC[C@@H]3[C@@]4(C)CCCNC(C)(C)[C@@H]4CC[C@@]3(C)[C@]1(C)CC2`, the growth in the experiment with NCI-H23 lung is 52.1%; in the experiment on NCI-H226 lung, 58%; with NCI-H322M lung, 64.6%; with HOP-62 NSCLC it was 40%; in the experiment with NCI-H460 lung, -42.3% (active); with HOP-92 NSCLC, 48.3%. The growth in the experiment with NCI-H522 lung is -31.9% (active); in the experiment with A549/ATCC NSCLC it was 20.8%; with 786-0 renal it was 21.1%; in the experiment with COLO 205 colon, -52.4% (active); in the experiment on DU-145 prostate, 12.8%; in the experiment on K-562 leukemia, 0.992% (active). Moreover, the growth in the experiment on MALME-3M melanoma was -36.7% (active); with MDA-MB-231 breast it was 51.2%; in the experiment with RXF 393 renal it was 56.2%; in the experiment on SF-268 CNS, 70.2%; in the experiment with SF-295 CNS it was -74.2% (active); in the experiment on SF-539 CNS, 26.3%. Moreover, the growth in the experiment with UACC-257 melanoma is 20.3%; in the experiment on M14 melanoma, -48.3% (active).
In the case of `N#C/C(=C\c1ccc2ccccc2c1)C(=O)Nc1sc2c(c1C#N)CCC2`, the growth with NCI-H23 lung is 99.5%; with NCI-H226 lung, 94.1%; in the experiment on NCI-H322M lung, 113%; in the experiment with HOP-62 NSCLC, 106%; in the experiment on NCI-H460 lung, 104%; in the experiment on HOP-92 NSCLC it was 81.4%. Also, the growth in the experiment with NCI-H522 lung is 96.7%; in the experiment on A549/ATCC NSCLC it was 98.4%; in the experiment on 786-0 renal it was 99.6%; in the experiment on COLO 205 colon, 115%; with DU-145 prostate, 103%; in the experiment on K-562 leukemia, 96.2%. The growth in the experiment on MALME-3M melanoma is 116%; in the experiment on MDA-MB-231 breast it was 98.1%; in the experiment on RXF 393 renal, 107%; in the experiment with SF-268 CNS, 103%; with SF-295 CNS it was 95.3%; in the experiment on SF-539 CNS, 102%. Besides, the growth with UACC-257 melanoma is 108%; in the experiment on M14 melanoma, 106%.
